# Compound activity (PubChem BioAssay)
# Mtb FBA inh = Mtb FBA enzyme inhibitors, primary screen, biochemical, fluorescence, strain H37Rv; Fructose-bisphosphate aldolase (Mycobacterium tuberculosis (strain ATCC 25618 / H37Rv)), …; purified M. tuberculosis FBA, fluorescence read-out; 2.3% of 360,000 active; inhibition, % at 1 µM; AID 588726, 2011; in the data active = inhibition above about 27%;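 also: 0% = vehicle and 100% = reference inhibitor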
# Target sequence (P9WQA3 whole entry, looked up): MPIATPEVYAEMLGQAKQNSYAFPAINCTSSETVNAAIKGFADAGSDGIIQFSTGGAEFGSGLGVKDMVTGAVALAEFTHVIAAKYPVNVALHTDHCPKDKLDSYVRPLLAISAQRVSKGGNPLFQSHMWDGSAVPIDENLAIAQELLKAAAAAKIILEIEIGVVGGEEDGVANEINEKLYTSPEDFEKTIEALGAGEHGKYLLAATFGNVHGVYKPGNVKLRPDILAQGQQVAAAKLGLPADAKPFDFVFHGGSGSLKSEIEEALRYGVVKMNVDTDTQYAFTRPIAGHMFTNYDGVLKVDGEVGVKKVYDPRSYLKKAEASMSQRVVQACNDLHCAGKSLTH
# FadD28 FP inh = inhibitors of FadD28 bisubstrate probe binding, primary screen, biochemical, fluorescence polarization, single point | Mycobacterium tuberculosis FadD28 fatty-acid-AMP ligase | inhibition, % at 12.5 µM | 0.22% of 360,000 active | AID 588549, 2011; in the data active = inhibition above about 8.5%, passing the limit was not always enough; inconclusive = no clear call, values can overlap the other calls
# Mtb BioA inh = M. tuberculosis BioA enzyme inhibitors, primary screen, biochemical, plate reader, single point, HTS | inhibition, % at 9.99 µM | purified M. tuberculosis BioA enzyme | 0.096% of 360,000 active | 7,8-diaminopelargonic acid synthase BioA (Mycobacterium tuberculosis); in the data active = inhibition above about 40%; inconclusive = no clear call, values can overlap the other calls
# SARS 3CLpro inh = SARS-CoV 3CLpro protease inhibitors, primary screen, biochemical, quenched FRET. 0.14% of 290,000 active. inhibition, % at 6 µM. recombinant SARS-CoV 3CLpro, quenched FRET peptide cleavage. Replicase polyprotein 1ab (Severe acute respiratory syndrome coronavirus), P0C6X7; in the data active = inhibition above about 12%
# GDH-TPI inh = GDH-TPI coupling enzyme inhibitors, primary screen, artefact control for M. tuberculosis FBA inhibitor project, biochemical, absorbance, full deck; GDH-TPI coupled enzyme counterscreen, NADH absorbance; inhibition, % at 4.8 µM; 1.2% of 360,000 active; AID 588335, 2011; in the data active = inhibition above about 30%;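 also: 0% = DMSO wells and 100% = wells lacking the enzyme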
# Numbers without * were called inactive; ? = inconclusive; . = no result shown; + = active, no number. Hits are enriched below; roughly 3.1% of the tested compounds scored in any of these assays.
SMILES,Mtb FBA inh,FadD28 FP inh,Mtb BioA inh,SARS 3CLpro inh,GDH-TPI inh
CCCCCCCCNC(C)C(O)c1ccc(SC(C)C)cc1 (configuration not stated),0.8,15.4*,8.0,-3.0,-2.4
Cc1ccc(C(=O)N/N=C/c2ccc(N3CCOCC3)cc2)c(C)c1,1.0,-2.4,.,-1.5,34.3*
Cc1ccc(/C=C/C2=NN(C)C(=O)CC2)cc1,2.7,-2.8,-2.4,-2.3,15.5
O=C(O)c1ccc(N/N=C/c2ccncc2)cc1,-3.9,-3.3,.,-1.5,31.6*
COc1cc(-c2nnc(-c3cccs3)o2)cc(OC)c1OC,11.8,-1.0,-0.3,1.7,22.5
N#Cc1nc(-c2cccs2)oc1NCc1ccc(Cl)cc1,+,0.2,.,3.5,7.5
CCC(CC)c1nn2c(N)c(/C=C3\C=Nc4ccccc43)c(=O)nc2s1,+,-2.2,-0.3,4.1,18.6
CNc1cnc(-c2ccc(F)c(F)c2F)cn1,165.9*,-0.3,0.7,.,10.2
NC(=S)N/N=C/c1ccc(-c2ccc(SC(F)F)cc2)o1,8.6,-0.7,0.3,4.2,44.8*
O=C(N/N=C/c1cc(O)ccc1Br)c1cccnc1,5.4,-2.4,2.6,1.9,15.4
O=S(=O)(Nc1ncccn1)c1ccc(NC(=S)Nc2ccccc2)cc1,0.0,-1.7,0.3,2.9,3.4
CCC1(c2ccccc2)NC(=O)N(CC(=O)Nc2ccc3c(C)cc(=O)oc3c2)C1=O (configuration not stated),198.1*,-1.4,-6.0,.,20.9
C[C@@H]1CN([C@H](C)CO)C(=O)c2cc(NS(=O)(=O)c3cccs3)ccc2O[C@H]1CN(C)C(=O)Nc1ccccc1,.,.,-3.0,.,.
C[C@@H]1CN([C@H](C)CO)C(=O)c2cccc(NC(=O)C3CCOCC3)c2O[C@H]1CN(C)Cc1ccccc1,.,.,-1.6,.,.
COc1cc(/C=N/N2C(=O)CSC2=S)ccc1O,-9.0,0.4,2.5,-7.9,38.4*
Nc1nc(NCc2ccccc2)nc(NCCO)c1[N+](=O)[O-],-4.5,0.1,2.5,1.4,31.7*
C[C@@H]1CN([C@H](C)CO)C(=O)c2cc(C3=CCCCC3)cnc2O[C@H]1CN(C)C(=O)NC1CCCC1,.,.,-2.3,.,.
COc1ccc(OC)c(-c2c3cc(O)c(=O)cc-3oc3cc(O)c(O)cc23)c1,-7.7,101.9*,.,-1.9,12.6
CCc1nnc(N/N=C/c2cccs2)n1N,-7.6,-0.6,0.3,0.2,16.0
CCCNC(=O)N1[C@@H](C#N)[C@H](c2ccc(C3=CCCCC3)cc2)[C@@H]1CO,.,.,-0.4,.,.
O=C(NCC[C@H]1CC[C@@H](NC(=O)c2cccnc2)[C@H](CO)O1)Nc1ccc(F)cc1,.,.,14.9,.,.
COc1ccc(-c2ccc3[nH]c4c(c3c2)CCN2C(=O)[C@@H]([C@H](C)O)[C@@H](N(C)C(=O)Nc3cc(Cl)cc(Cl)c3)C[C@@H]42)cc1,1.6,40.6*,-0.2,.,20.4
Cc1cccc(N2C(=O)NC(=O)/C(=C\c3ccc(N4CCOCC4)cc3)C2=O)c1,-3.6,-0.2,.,3.6,30.7*
Cc1cc(/C=C2\C(=O)NN(c3ccccc3)C2=O)c(C)n1-c1ccccc1O,-3.3,-1.2,0.0,2.9,33.8*
C/C(=N\NC(=O)c1ccccn1)c1ccc(Cl)cc1,0.9,-2.5,0.5,-1.7,7.0
SMILES,Mtb FBA inh,FadD28 FP inh,Mtb BioA inh,SARS 3CLpro inh,GDH-TPI inh
CC(C)OCCCn1c(-c2ccco2)nc2nc3ccccc3nc21,+,2.2,-2.7,2.6,36.0*
O=c1oc2cc(OCc3ccc(F)cc3F)ccc2cc1-c1ccccn1,18.0,-0.4,-1.7,0.9,6.7
CCN(CC)c1ccc(C=C2C(=O)OC(C)(C(C)(C)C)OC2=O)cc1 (configuration not stated),-1.1,1.1,-1.8,.,35.9*
O=C(C1CCOCC1)N1C[C@@H]2[C@H](c3ccccc31)[C@@H](CO)N2Cc1ccc(Cl)cc1,.,.,2.9,.,.
CCOC(=O)c1cc2ccc(OC(=O)c3ccco3)cc2oc1=O,+,-5.6,0.1,2.3,9.4
COCCNC(=S)N/N=C/c1ccc(-c2ccc([N+](=O)[O-])cc2)o1,-7.9,-0.3,-0.8,-1.9,32.5*
CCCC(=O)Nc1ccc2c(c1)C(=O)N(C)[C@H]1CC[C@@H](CC(=O)O)O[C@@H]1CO2,.,.,-7.8,.,.
